14-3-3 Bad PPI: inhibitors of 14-3-3 zeta/Bad binding, primary screen, biochemical, TR-FRET, bovine 14-3-3 zeta | 14-3-3 protein zeta/delta (Bos taurus), P63103 | TR-FRET 14-3-3zeta/Dy647-pBad peptide displacement, 1 h | inhibition, % at 21.7 µM | actives 0.71% (n = 220,000) | AID 781, 2007;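 active = inhibition above about 70%, limit read from the data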
Target sequence (P63103 whole entry, looked up): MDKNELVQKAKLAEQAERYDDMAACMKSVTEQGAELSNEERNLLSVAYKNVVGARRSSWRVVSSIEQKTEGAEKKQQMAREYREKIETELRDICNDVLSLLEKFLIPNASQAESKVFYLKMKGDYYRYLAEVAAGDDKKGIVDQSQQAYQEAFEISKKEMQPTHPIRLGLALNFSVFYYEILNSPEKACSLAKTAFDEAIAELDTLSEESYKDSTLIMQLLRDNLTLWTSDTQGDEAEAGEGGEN
Mcl-1 Bim block: inhibitors of Bim peptide binding to Mcl-1, primary screen, biochemical, bead-based flow cytometry, multiplex. Induced myeloid leukemia cell differentiation protein Mcl-1 (Homo sapiens), Q07820. Bim peptide-Mcl-1 binding. inhibition, % at 10 µM. actives 0.1% (n = 190,000). AID 1009, 2008; in the data active = inhibition above about 40%
Target sequence (Q07820 whole entry, looked up): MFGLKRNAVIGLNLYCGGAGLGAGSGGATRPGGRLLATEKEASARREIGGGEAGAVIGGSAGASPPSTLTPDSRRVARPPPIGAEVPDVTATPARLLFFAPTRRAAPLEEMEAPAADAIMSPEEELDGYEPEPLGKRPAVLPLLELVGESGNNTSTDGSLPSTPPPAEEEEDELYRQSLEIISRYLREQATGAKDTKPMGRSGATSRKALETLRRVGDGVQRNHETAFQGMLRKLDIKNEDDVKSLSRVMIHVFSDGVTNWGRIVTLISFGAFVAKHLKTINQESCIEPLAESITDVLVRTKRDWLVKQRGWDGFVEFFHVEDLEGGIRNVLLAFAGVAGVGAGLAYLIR
Mcl1-Bid inh: Mcl-1/Bid binding inhibitors, primary screen, biochemical, TR-FRET, 1536-well | Induced myeloid leukemia cell differentiation protein Mcl-1 (Homo sapiens), Q07820 | TR-FRET Mcl-1/Bid-Dy647 peptide binding | inhibition, % at 21.7 µM | actives 0.97% (n = 220,000);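 active = compounds that cut the binding signal by more than half at the single screening dose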;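 also: His-tagged Mcl-1 with europium anti-His antibody binding Bid BH3 peptide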
p47phox inh: p47phox/p22phox peptide binding inhibitors, primary screen, biochemical, uHTS, NADPH oxidase regulatory subunit | fluorescence polarization, 2 h | inhibition, % at 24.7 µM | Neutrophil cytosol factor 1 (Homo sapiens), P14598 | AID 1274, 2008 | actives 0.53% (n = 220,000);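 active = inhibition above about 30%, limit read from the data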
Mcl1-Noxa inh: Mcl-1/Noxa binding inhibitors, primary screen, biochemical, TR-FRET, 1536-well; inhibition, % at 21.7 µM; Induced myeloid leukemia cell differentiation protein Mcl-1 (Homo sapiens), Q07820; actives 1.5% (n = 220,000); TR-FRET Mcl-1/Noxa peptide binding, 2 h;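 active = compounds that cut the protein-peptide binding signal by more than 50% relative to plate controls in a single-dose test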;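 also: His-tagged Mcl-1 with rhodamine Noxa BH3 peptide and terbium anti-His antibody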
A number is an active result; n = inactive; x = no result given; + = active, no number; [ ] = another dose, or the depositor's remark. An excerpt weighted towards active compounds, which were near 3.2% of everything screened.

SMILES	14-3-3 Bad PPI	Mcl-1 Bim block	Mcl1-Bid inh	p47phox inh	Mcl1-Noxa inh
CCc1c(-c2ccccc2)nc2sc3c(c2c1N)CCCC3	n	x	n	n	n
CCn1c(-c2ccc3ncccc3c2)n[nH]c1=S	n	n	n	n	n
COCCn1c(SCC(=O)Nc2cc(C)nn2-c2ccccc2)nnc1-c1ccncc1	n	n	n	n	n
O=C(Nc1cccc([N+](=O)[O-])c1)C1C2CC/C=C\CCC21 (centres undefined)	n	x	n	138	n
C#CCOCCOCCOCCNc1nc(N2CCN(C(=O)[C@H](Cc3cc4ccccc4[nH]3)n3cc([C@@H](N)Cc4ccc(O)cc4)nn3)CC2)nc(N2CCN(C(=O)[C@H](Cc3cc4ccccc4[nH]3)n3cc([C@@H](N)CC(C)C)nn3)CC2)n1	n	x	n	73	n
Cc1nc(NC(=O)c2ccccc2)sc1-c1csc(NCc2ccco2)n1	n	n	n	n	61
O=C(/C=C/c1ccccc1)NCCc1ccccc1	n	x	n	n	n
COc1ccccc1NC(=O)Cn1c(O)c(N=NC(=O)c2ccccc2O)c2ccccc21	78.6	n	n	n	n
COC(=O)c1sc(-c2ccc(C(C)(C)C)cc2)cc1NC(=O)c1ccccc1C(=O)O	n	x	n	n	51.4
CCOc1ncccc1C(=O)N(C)CC(=O)Nc1ccccc1SC	n	n	n	n	n
COc1cc(-c2nnc(CSc3nnc(Nc4ccc(Oc5ccccc5)cc4)s3)o2)cc(OC)c1OC	n	n	n	n	n
O=C(CC1C=Cc2ccccc2N1C(=O)c1ccccc1)c1ccccc1 (centres undefined)	n	x	n	n	n
OCCC1CN(Cc2ccon2)CCN1CCc1ccccc1 (centres undefined)	n	n	n	n	n
CC1=C(c2ccccc2)[N+](=O)C2(CCCC2)N1[O-]	n	n	n	n	n
COCCNC(=O)c1onc(CSc2ccccc2C)c1C(=O)O	n	n	n	n	n
COC(=O)c1c(NC(=O)c2nc3nc(C)cc(C(F)F)n3n2)sc2c1CCC2	n	n	n	n	n
c1ccc(N2CCN(c3nc(-c4cccs4)nc4ccccc34)CC2)cc1	n	n	n	n	n
O=C(O)CSc1c2c(nc3cc(C(=O)N4CCOCC4)ccc13)CCCC2	81.8	n	n	n	n
COc1cc(C(=O)Nc2ccncc2)c([N+](=O)[O-])cc1OC	n	x	n	n	n
S=C(Nc1ccc(N2CCOCC2)cc1)Nc1ccc2nc(-c3ccco3)c(-c3ccco3)nc2c1	n	n	n	n	81.4
CCC1(c2ccc(F)cc2)NC(=O)N(CC(=O)Nc2ccc(C)c(S(=O)(=O)N3CCOCC3)c2)C1=O (centres undefined)	n	n	n	n	n
O=C(NN1C(=O)/C(=C/C=C/c2ccco2)SC1=S)c1ccccc1O	74.8	x	60.1	n	100.6
O=C(CN1CCCCC1)NNc1nc(-c2ccccc2)c2cc(Br)ccc2n1	n	x	n	n	n
Cc1ccc(NC(=O)c2cc(-n3cnnc3)ccc2Cl)c(C)c1	n	n	n	42	n
CCCCCCCCCCCCCCCCn1cc[n+](C)c1	94.9	n	n	102.4	n
SMILES	14-3-3 Bad PPI	Mcl-1 Bim block	Mcl1-Bid inh	p47phox inh	Mcl1-Noxa inh
CS(=O)(=O)N1CCN(c2ccccc2NC(=O)c2ccc(-c3ccc(Cl)cc3Cl)o2)CC1	n	n	n	n	n
CCNc1nc(NCC)nc(OCC(=O)O)n1	n	x	n	n	n
COC(=O)CNC(=O)COC(=O)c1ccc(Cl)nc1	n	n	n	n	n
O=C(O)c1cccc(S(=O)(=O)N(Cc2ccccc2)c2ccccc2)c1	n	n	n	n	n
COc1ccc(C(=O)NCCc2nnc3ccc(SCC(=O)Nc4cc(C)on4)nn23)cc1	n	n	n	n	n
Cc1cc(NC(=O)c2ccc(Cl)cc2)no1	n	n	n	48	n
COc1cc(CO)c(Br)cc1OCC(N)=O	81.9	n	n	n	n
CC(/C=C/c1ccco1)=N\NC(=O)c1cc(C)[nH]n1	n	n	n	n	78
CCOc1ccc(C2NC(=O)NC(C)=C2[N+](=O)[O-])cc1OC (centres undefined)	n	x	n	n	n
CCOC(=O)C(Cc1ccccc1)C(=O)Nc1ccc(N(CC)CC)cc1 (centres undefined)	n	n	n	n	60
O=C(O)c1ccc(-n2cc(-c3cc4ccccc4oc3=O)[nH]c2=S)cc1	n	n	n	n	50
Cc1csc(NC(=O)CSc2nnc(-c3ccncc3)n2C)n1	n	n	n	41	n
COc1ccc(-c2[nH]ncc2CN(C)Cc2nonc2C)c(OC)c1	n	n	n	n	n
CCOC(=O)Cc1csc(NC(=O)c2sc3nc4c(C)cc(C)cc4cc3c2N)n1	n	n	n	n	63.7
CCOC(=O)c1c(C)[nH]c(C)c1C(=O)COC(=O)c1nc2nccc(C)n2n1	n	n	n	n	n
COc1cccc(C(=O)N2CCOCC2)c1	n	n	n	n	n
O=C(O)CCc1cc(I)c(Oc2ccc(O)c(I)c2)c(I)c1	n	x	n	n	68.7
COc1ccccc1NC(=O)COc1cc(Br)c(CNCCCN2CCOCC2)cc1OC	n	n	89.0	n	n
C=CCc1c(C)nc(-c2ccccc2)nc1N/N=C/c1ccccc1	n	n	n	n	n
Cc1c(Cl)cccc1N1CC(C(=O)Nc2nccs2)CC1=O (centres undefined)	x	n	n	+	n
Cc1ccc(Nc2nc(-c3sc(NC(=O)c4cccc(Cl)c4)nc3C)cs2)cc1	n	n	n	n	n
CC(=O)Nc1cccc(NC(=O)c2c(-c3c(Cl)cccc3Cl)noc2C)c1	n	n	n	n	67.2
Cc1ccnc(NC(c2ccncc2)c2c(C)[nH]c3ccccc23)c1 (centres undefined)	n	n	51	n	n
CCn1c(=O)c(=O)[nH]c2cc(C(=O)N3CCN(Cc4ccc5c(c4)OCO5)CC3)ccc21	n	n	n	n	n
O=S(=O)(c1ccccc1)N1CCN(Cc2cccc(Cl)c2)CC1	72	n	n	n	n
SMILES	14-3-3 Bad PPI	Mcl-1 Bim block	Mcl1-Bid inh	p47phox inh	Mcl1-Noxa inh
O=C1N=C2N(CCN3CCCCC3)c3ccccc3N2/C1=C\c1ccc([N+](=O)[O-])o1	88	n	83	n	n
CC(=O)Nc1ccc(-c2csc(NC(=O)C3CC(=O)N(c4ccc5c(c4)OCCO5)C3)n2)cc1 (centres undefined)	n	x	n	n	87.2
O=C(NCc1ccc(F)cc1)c1c2c(nc3ccccc13)CCN(Cc1ccccc1)C2	n	n	n	n	n
COc1ccc2[nH]c3c(=O)n(Cc4ccc(C(=O)NCC5CCCO5)cc4)c(=S)[nH]c3c2c1 (centres undefined)	n	n	n	n	61.7
CCc1nc(Nc2ccc(N3CCN(C(C)=O)CC3)cc2)c2oc3ccccc3c2n1	n	n	n	n	85
CCNc1nc(NCC)nc(C(=O)NN)n1	n	n	n	n	75
COc1ccc(CN(C)C(=O)COC(=O)c2c(-c3ccccc3Cl)noc2C)cc1	n	n	n	n	n
NC(=O)c1c(NC(=O)CSc2nnc(-c3ccco3)n2-c2ccccc2)sc2c1CCC2	n	n	n	n	88.1
O=C(OCC(=O)c1ccc(S(=O)(=O)N2CCCC2)cc1)C1=COCCO1	n	n	n	+	n
CCn1c(-c2cccc(S(=O)(=O)N3CCCC3)c2)n[nH]c1=S	n	x	n	n	n
